Results published in PubChem BioAssay.
Calls of active or inactive are those of the source. Unless noted, no rule for the calls is given here.

What was measured:
[1] = system: XIP peptide (Xip251-270) binding; test: small-molecule binders of XIP peptide, primary screen, biochemical, small-molecule microarray, fluorescence 635/667 nm, 0.1 µg/mL protein (AID 1182); settings: fluorescent protein binding, 635 nm, higher = more signal, called active from +8 up or from −8 down
[2] = system: XIP peptide (Xip251-270); test: small-molecule binders of XIP peptide, primary screen, biochemical, small-molecule microarray, fluorescence 635/667 nm, 0.5 µg/mL protein (AID 1183); settings: small-molecule microarray binding, fluorescence 635 nm; higher = more signal
[3] = Plasmodium falciparum growth inhibition, primary screen, strain 3D7, DAPI fluorescence, 100 nL (AID 1184);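 also: parasites grown inside human red blood cells in medium with human serum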; settings: P. falciparum 3D7 growth, 3 d, higher = more signal
[4] = target: Homeobox protein Hox-A13 (Mus musculus) (UniProt Q62424); test: inhibitors of HoxA13-DNA binding, primary screen, biochemical, fluorescence polarization, labeled oligonucleotide (AID 1185); settings: 15 min, higher = more signal, called active from +8 up or from −8 down
Chain of Homeobox protein Hox-A13 (Mus musculus) (Q62424 whole entry, looked up): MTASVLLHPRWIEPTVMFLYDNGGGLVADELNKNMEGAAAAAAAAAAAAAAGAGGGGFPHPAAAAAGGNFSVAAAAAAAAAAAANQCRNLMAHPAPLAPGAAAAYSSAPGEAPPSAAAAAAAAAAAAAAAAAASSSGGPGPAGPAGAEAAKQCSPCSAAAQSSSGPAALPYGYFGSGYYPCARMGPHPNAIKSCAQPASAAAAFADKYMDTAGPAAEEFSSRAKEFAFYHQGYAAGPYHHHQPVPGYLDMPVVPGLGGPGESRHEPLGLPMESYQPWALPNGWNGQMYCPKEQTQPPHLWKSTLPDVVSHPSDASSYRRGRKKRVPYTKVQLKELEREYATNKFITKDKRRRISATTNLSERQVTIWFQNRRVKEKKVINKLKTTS

[5] = inhibitors of hydroxyurea-induced Chk1 phosphorylation, primary screen, imaging, HeLa, phospho-Chk1 antibody, percent positive cells (AID 1186); settings: hydroxyurea-induced phospho-Chk1 immunofluorescence imaging, higher = more signal
[6] = inhibitors of hydroxyurea-induced Chk1 phosphorylation, primary screen, imaging, HeLa, phospho-Chk1 nuclear intensity (AID 1187); settings: hydroxyurea-induced phospho-Chk1 immunofluorescence imaging, higher = more signal

SMILES	composite z-score [1]	composite z-score [2]	z-score [3]	z-score [4]	z-score [5]	z-score [6]
COC(=O)[C@@]1(Cc2ccccc2)[C@H]2c3cc(C(=O)N4CCCC4)n(Cc4ccccc4)c3C[C@H]2CN1C(=O)c1ccccc1	3.1 (inactive)	-0.179	-1.12	-4.13 (inactive)	0.234 (inactive)	0.167 (inactive)
COc1ccc(CCNC(=O)[C@@H]2c3ccccc3C(=O)N(Cc3ccccc3)[C@H]2c2ccc(CO)cc2)cc1	1.09 (inactive)	0.619	-1.08	-3.2 (inactive)	-0.938 (inactive)	-1.38 (inactive)
CCCCC(CC)C(O)C1C=CC2C(=O)NC(=O)C2N1Nc1ccccn1 (stereo unspecified)	0.327 (inactive)	0.781	0.133	-3.87 (inactive)	0.0438 (inactive)	-0.119 (inactive)
COCCOC(=O)N1C(=O)[C@@]2(c3cc(C#CCNC(N)=O)ccc31)[C@H](C(=O)N1CCCCCCC1)[C@H]1C(=O)O[C@H](c3ccccc3)[C@H](c3ccccc3)N1[C@@H]2c1ccc(OCCO)cc1	0.0447 (inactive)	0.28	-1.77	-15.8 (active)	-0.0977 (inactive)	-0.64 (inactive)
CC(C)NC(=O)[C@@H]1c2ccccc2C(=O)N(Cc2cc(C(F)(F)F)cc(C(F)(F)F)c2)[C@H]1c1ccc(CO)cc1	1.14 (inactive)	0.55	-0.337	-3.9 (inactive)	0.349 (inactive)	0.622 (inactive)
CC(=O)NCCCC[C@@H]1NC(=O)[C@H]2C[C@@H](C(=O)NCCCCCN)[C@@H](c3cccc(OCCO)c3)N2C1=O	0.149 (inactive)	0.654	0.184	-2.28 (inactive)	-1.11 (inactive)	-0.661 (inactive)
COCCCNC(=O)[C@@H]1c2ccccc2C(=O)N(c2ccc(C)cn2)[C@H]1c1ccc(CO)cc1	-0.0692 (inactive)	0.305	-1.38	-0.943 (inactive)	-0.106 (inactive)	0.236 (inactive)
CN(C)C(=O)[C@@]1(CCS(=O)(=O)c2ccccc2)N=C(c2ccc(OCCCO)cc2)O[C@H]1c1ccccc1CN=[N+]=[N-]	1.41 (inactive)	0.653	-2.48	-5.32 (inactive)	-0.359 (inactive)	-0.243 (inactive)
CC(C)C(CO)N1C(=O)[C@@H]2[C@H]3C(=O)OCC=C[C@H]3OC23C=CCN(CCN2CCOCC2)C(=O)[C@@H]13 (stereo partly specified)	0.708 (inactive)	0.3	-0.0296	-4.54 (inactive)	0.318 (inactive)	0.436 (inactive)
COc1ccccc1CN1C(=O)c2ccccc2[C@@H](C(=O)NCC(C)C)[C@@H]1c1ccc(CO)cc1	0.25 (inactive)	0.791	-1.24	-1.48 (inactive)	0.0947 (inactive)	0.525 (inactive)
COC(=O)[C@@]1(Cc2ccc(OC)cc2)[C@H]2c3cc(C(=O)N(C)C)n(Cc4cc(C)n(C)n4)c3C[C@H]2CN1C(=O)c1ccccc1	0.254 (inactive)	0.762	-1.63	-5.1 (inactive)	0.53 (inactive)	0.263 (inactive)
Cc1ccccc1C(O)C1C=CC2C(=O)N(Cc3ccccc3)C(=O)C2N1n1cnnc1 (stereo unspecified)	0.598 (inactive)	0.58	-0.318	-3.23 (inactive)	0.135 (inactive)	-0.544 (inactive)
CCOC(=O)C[C@H]1[C@H](OC(=O)c2ccccc2-c2ccccc2)[C@@H](NC(=O)c2ccccc2)c2cc(OCCCO)ccc2N1C(=O)Cc1ccc(OC)cc1	-0.231 (inactive)	-0.73	-0.375	-2.77 (inactive)	0.237 (inactive)	0.356 (inactive)
C=CC[C@]1(C(=O)NCC(O)CO)N=C(c2ccc(OCCCO)cc2)O[C@H]1c1ccccc1N=[N+]=[N-] (stereo partly specified)	2.54 (inactive)	0.159	-2.3	-3.71 (inactive)	-0.353 (inactive)	-0.236 (inactive)
COc1ccc([Si](C)(C)[C@@H]2[C@@H](CCO)O[C@]3(C(=O)N(Cc4ccccc4)c4ccc(N5C(=O)COc6ccccc65)cc43)[C@H]2C)cc1	-0.234 (inactive)	0.667	-2.82	-1.89 (inactive)	-1.26 (inactive)	-1.47 (inactive)
CC(C)(C)OC(=O)CC[C@@]1(C(=O)N2CCCCC2)N=C(c2ccc(OCCCO)cc2)O[C@@H]1c1ccccc1CN=[N+]=[N-]	1.32 (inactive)	0.824	-2.24	-4.37 (inactive)	-0.325 (inactive)	-0.038 (inactive)

SMILES	composite z-score [1]	composite z-score [2]	z-score [3]	z-score [4]	z-score [5]	z-score [6]
CC1=C2[C@@H](CCc3ccccc3)OB(O)C[C@@H]2[C@@H]2C(=O)C=CC(=O)[C@@H]2C1	-0.387 (inactive)	0.403	-1.15	-6.24 (inactive)	1.15 (inactive)	1.1 (inactive)
C=C(/C(=C/C[C@@H](OC(=O)c1ccncc1)c1ccccc1OCCO)c1cnc2ccccc2c1)C(C)C	0.509 (inactive)	0.723	-2.55	-4.63 (inactive)	0.864 (inactive)	0.737 (inactive)
CO[C@H]1O[C@H](CO)[C@@H](OC(=O)c2ccc(Br)cc2)[C@@H]2OC(=O)[C@H](Cc3cccc(Br)c3)C/C=C/C[C@@H](Cc3cccc(Br)c3)C(=O)O[C@@H]12	1.69 (inactive)	0.675	-0.706	-2.82 (inactive)	0.373 (inactive)	0.574 (inactive)
COc1cccc(C[C@H]2C[C@@H](CO[Si](C(C)C)(C(C)C)C(C)C)N3C(=O)[C@]4(C(C)=O)O[C@]23[C@H]2C(=O)N(C)C(=O)[C@H]24)c1	0.0522 (inactive)	0.459	-0.281	-3.12 (inactive)	0.527 (inactive)	0.139 (inactive)
COCCCNC(=O)[C@@]1(Cc2ccccc2I)c2ccccc2C(=O)N(Cc2ccccc2Cl)[C@H]1c1ccc(CO)cc1	1.75 (inactive)	0.595	-1.22	-4.93 (inactive)	-0.152 (inactive)	0.187 (inactive)
O=C1N(Cc2ccccc2)c2ccccc2[C@H]2OC(c3ccc(OCCCO)cc3)=N[C@@]12CCS(=O)(=O)c1ccccc1	0.0535 (inactive)	0.371	-2.56	-1.54 (inactive)	-0.103 (inactive)	-0.0726 (inactive)
NCCCCCCNC(=O)[C@H]1C[C@H]2C(=O)N3CCC[C@H]3C(=O)N2[C@H]1c1ccc(O)cc1	-0.118 (inactive)	0.451	0.0311	-2.4 (inactive)	-0.0342 (inactive)	0.0369 (inactive)
COc1ccccc1CN1C(=O)c2ccccc2[C@](Cc2ccccc2I)(C(=O)NCCN2CCOCC2)[C@@H]1c1ccc(CO)cc1	-0.0028 (inactive)	0.755	-2.26	-4.74 (inactive)	-0.252 (inactive)	0.0168 (inactive)
C=CCC(OC(C)=O)[C@@H]1[C@@H](N(Cc2ccc(-c3cccc(C(F)(F)F)c3)o2)C(=O)c2cccc3ccccc23)c2cc(OCCCO)ccc2N1C(=O)c1ccc(-c2ccccc2)cc1 (stereo partly specified)	-0.0517 (inactive)	-0.131	-3	-2.39 (inactive)	-0.403 (inactive)	-0.16 (inactive)
C[N+](C)(C)CCCC[C@@H]1NC(=O)[C@@H]2C[C@H](C(=O)O)[C@H](c3cccc(OCCO)c3)N2C1=O	1.36 (inactive)	0.246	-0.0179	-3.69 (inactive)	0.153 (inactive)	0.16 (inactive)
COc1ccccc1CN1C(=O)c2ccccc2[C@@]2(Cc3ccccc3N(C3CC3)C2=O)[C@@H]1c1ccc(CO)cc1	-0.0699 (inactive)	0.53	0.35	-2.14 (inactive)	0.315 (inactive)	0.491 (inactive)
COC(=O)C(CC#Cc1ccc2c(c1)[C@]1(C(=O)N2)[C@H](C(=O)N2CCc3cc(OC)c(OC)cc3C2)[C@H]2C(=O)O[C@H](c3ccccc3)[C@H](c3ccccc3)N2[C@@H]1c1ccc(O)cc1)C(=O)OC	0.534 (inactive)	0.789	-2.45	-0.323 (inactive)	0.297 (inactive)	0.826 (inactive)
O=C1N(CCS(=O)(=O)c2ccccc2)c2ccccc2[C@H]2OC(c3ccc(OCCCO)cc3)=N[C@@]12CCS(=O)(=O)c1ccccc1	2.51 (inactive)	0.776	-2.05	0.758 (inactive)	0.109 (inactive)	0.545 (inactive)
COC(=O)[C@@]1(Cc2ccccc2)[C@H]2c3cc(C(=O)N4CCCC4)n(Cc4ccc(OC(F)(F)F)cc4)c3C[C@H]2CN1C(=O)c1ccccc1	0.511 (inactive)	0.408	-1.4	-3.01 (inactive)	0.182 (inactive)	-0.781 (inactive)
COCCCNC(=O)[C@@]1(Cc2ccccc2CN=[N+]=[N-])N=C(c2ccc(OCCCO)cc2)O[C@H]1c1ccccc1N=[N+]=[N-]	0.167 (inactive)	0.668	-2.22	-2.62 (inactive)	-0.498 (inactive)	-0.475 (inactive)
